Screen size: about 370,000 compounds; about 500 (0.14%) were called active. Not shown: some 2% with an inconclusive outcome. Calls follow the shape of the dose curve; as a rule, active = well fitted activation curve with a large enough effect; inconclusive = small, poorly fitted or top-dose-only effect; inactive = no such curve, though single readings can be large or run the other way. The list comes from a sample in which actives are over-represented; it also holds similar structures and randomly drawn compounds. Where a call stands in place of a potency, no number is given.
Potency is read from the fitted curve at half-maximal effect.

The experiment is described as follows: qHTS of alpha-syn Inhibitors. Also: nearly all actives have a fitted effect of over 65% in size. The note with it: Yeast expressing alpha-synuclein, BacTiter-Glo, 24 h; Potency: growth rescue; series mostly up to 46.1 µM. The text has this: The goal of this project is to identify new chemical probes capable of reversing the toxicity associated with the Parkinson disease-related protein, alpha-synuclein. Compounds will be selected on their ability to restore growth in yeast cells expressing toxic levels of alpha-synuclein. These compounds will provide a complementary approach to deciphering the tangled mechanisms of toxicity and protection that we have uncovered through genome-wide genetic screens and are beginning to uncover in a large-scale proteomics analysis with mass spectroscopy. To this end, a miniaturized assay was developed to be screened against the Molecular Libraries Small Molecule Repository (MLSMR) to discover alpha-synuclein inhibitors. Please note that in the set-up this yeast-based assay compounds that inhibit as alpha-syn, have a read-out as activators. NIH Chemical Genomics Center [NCGC] NIH Molecular Libraries Probe Centers Network [MLPCN] MLPCN Grant: NS060957 Assay Submitter (PI): Susan Lindquist, Whitehead Institute/MIT
Dispense 2.5 microL yeast galactose medium per 1536-well plate, pin compound, dispense 2.5 microL alpha-synuclein expressing yeast in galactose medium at OD600=0.02 (pregrown in raffinose medium to mid-log phase) per well, incubate for 24 hr at 30 deg C, and cell growth will be measured using 5 microL of Bactiter/Glo reagent to entire plate and read using Luminescence Protocol in ViewLux.
A general note: Quantitative high-throughput screening tests each substance at several concentrations.
As to `CCN1CCN(C(=O)C2(NC(=O)Nc3cccc(F)c3)CCCCC2)CC1`, the Potency result is “inactive”.

Consider `O=C(COC(=O)CSc1nnc(-c2ccc(Cl)cc2)o1)Nc1cc(Cl)cc(Cl)c1`, for which the Potency result was “inactive”.

As for `CC1CCN(S(=O)(=O)c2ccc3c(c2)N(CC(=O)NCc2ccccc2Cl)C(=O)CO3)CC1`, the Potency result was “inactive”.

`COc1ccc(CN2CCc3nc(Nc4ccccc4)ncc3C2)c(OC)c1OC`: the Potency result is “inactive”.

Consider `CCC(C)NC(=O)c1cc(Cl)ccc1OC` (centres undefined), for which the Potency entry was “inactive”.

Regarding `CCN(CC)c1ccc(S(=O)(=O)N2CCCCC2)cc1NC(=O)C1=COCCO1`, the Potency entry was “inactive”.

Regarding `Cc1ccc(C)c(N2CCN(C(=O)Cn3ncn4cccc4c3=O)CC2)c1`, the Potency entry was “inactive”.

As to `O=C(CSc1ncc(CO)n1Cc1ccc(Cl)cc1)NCc1ccc(F)cc1`, the Potency result is “inactive”.

As to `O=C(COC(=O)c1ccccc1OCCOc1ccccc1)Nc1cccc(Br)c1`, the Potency result is “inactive”.

Consider `CC(C)CC(COCc1ccc(Cl)cc1)N1CCN(C(=O)c2ccc(C(F)(F)F)cc2)CCC1=O` (centres undefined), for which the Potency result is “inactive”.

As to `COc1ccc(CN(Cc2ccccc2)C(=O)c2ccc(O)cc2)cc1COc1ccc(NC(C)=O)cc1`, the Potency result was “inactive”.

In the case of `ClC/C=C/C[n+]1ccccc1Cl`, the Potency entry was “inactive”.

Take `O=C(COC(=O)c1ccc(Oc2ccccc2)cc1)Nc1nnc(-c2ccccc2)o1`: the Potency is 22.4 µM (active).

As for `COc1ccc(N2CCN(S(=O)(=O)c3ccc(-c4coc(C)n4)cc3)CC2)cc1`, the Potency result is “inactive”.

For `O=C(c1ccco1)N(Cc1cccs1)c1ccc(O)cc1`, the Potency result is “inactive”.

With `CN(C)CCCn1c(-c2ccc(Cl)cc2)csc1=Nc1ccccc1`, the Potency entry was “inactive”.

On to `Cc1ccc(C=O)cc1Cl`, for which the Potency entry is “inactive”.

For the compound `O=C(COc1ccccc1C(=O)Nc1ccccc1)Nc1cccc(F)c1`, the Potency result is “inactive”.

In the case of `CCOC(=O)Cn1c(=O)n(C2CCCCC2)c2nc(-c3cccc(OC)c3)nc(C(N)=O)c21`, the Potency entry was “inactive”.

With `CC1CC2C3CCC4=CC(=O)C=C[C@]4(C)[C@@]3(F)[C@@H](O)C[C@]2(C)[C@@]1(O)C(=O)CO` (some centres undefined), the Potency entry is “inactive”.

For `COc1ccc(OC)c(Nc2nc(-c3ccc(O)c(O)c3)cs2)c1`, the Potency was 11.2 µM (active).

Take `COc1cc2nc(N3CCCN(C)CC3)nc(NC3CC3)c2cc1OC`: the Potency entry was “inactive”.

Consider `Oc1ccc(Cl)cc1C1C=C(c2ccc3c(c2)OCO3)NC(c2ccc(F)c(Br)c2)N1` (centres undefined), for which the Potency entry is “inactive”.

With `CC(C)(C)c1ccc(C(=O)C[n+]2cccc3cc(Cl)ccc32)cc1`, the Potency result was “inactive”.

As for `Cc1csc(NCC(=O)c2c[nH]c3ccccc23)n1`, the Potency result was “inactive”.

Regarding `Cc1ccc(C)c(N2CCN(C(=O)CCc3nc4ccccc4[nH]3)CC2)c1`, the Potency is 15.8 µM (active).

`COc1ccc(Oc2cn[nH]c2-c2ccc(OC)cc2O)cc1`: the Potency was 17.8 µM (active).

For the compound `O=C(NNC(=O)c1ccc(Cl)nc1)c1ccc(Br)cc1`, the Potency entry is “inactive”.

In the case of `CC1COc2ccccc2N1C(=O)c1ccc(F)cc1` (centres undefined), the Potency result is “inactive”.

Consider `CN(O)C(=S)c1ccccc1`, for which the Potency was 3.55 µM (active).

In the case of `COc1ccc(Cl)cc1C(=O)NNC(=O)c1nc2nc(C)cc(C)n2n1`, the Potency entry was “inactive”.

In the case of `CCOc1ccc(NC(=O)CSc2nnc3c(n2)[nH]c2ccc(S(=O)(=O)N4CCOCC4)cc23)cc1`, the Potency entry is “inactive”.

As for `COc1cc(OC)c(/C=C/c2ccnc3ccccc23)c(OC)c1`, the Potency entry was “inactive”.

With `CSc1n[nH]c(-c2ccco2)n1`, the Potency entry is “inactive”.

Regarding `COc1ccc(-c2nc3c(c(SCC(=O)Nc4ccc(C(=O)O)cc4)n2)Cc2ccccc2O3)cc1`, the Potency entry is “inactive”.

On to `Cc1ccc(-c2nc3ccccn3c2Nc2ccc(F)cc2)o1`, for which the Potency result was “inactive”.

With `CN(CCC#N)c1ccc(C=O)cc1`, the Potency entry was “inactive”.

As to `Cc1ccc(CCNC(=O)c2ccc(CNS(=O)(=O)c3ccc(C)cc3)cc2)cc1`, the Potency result is “inactive”.

In the case of `O=C(c1cnn2c1NC(=C1CC1)C=C2C(F)F)N1CCc2ccccc2C1`, the Potency result was “inactive”.

For `CN(C)c1ccc(/C=N\Nc2ccc([N+](=O)[O-])cc2[N+](=O)[O-])cc1Cl`, the Potency result is “inactive”.

Consider `CC1(C)CCc2cc(S(=O)(=O)N3CCN(c4nc(-c5cccs5)nc5ccccc45)CC3)ccc2O1`, for which the Potency entry was “inactive”.

As to `CC(C)C[C@@H](COCc1ccc(Cl)cc1)N1CCN(C(=O)c2ccc(Cl)cc2Cl)CCC1=O`, the Potency is 15.8 µM (active).

On to `CCc1ccc(NC(=O)CCS(=O)(=O)c2cc3c(cc2Cl)NC(=O)CO3)cc1`, for which the Potency result was “inactive”.

Regarding `CCOC(=O)c1c(-c2ccc(OC)cc2)oc2ccc(OCc3ccc(C(=O)OC)cc3)cc12`, the Potency result was “inactive”.

On to `C/C(=N\NC(=O)c1cccc([N+](=O)[O-])c1)c1cccnc1`, for which the Potency entry was “inactive”.

In the case of `CN(C)c1ccc(/C=C2\C=Cc3ccccc32)cc1Br`, the Potency result was “inactive”.

As to `Cc1ccc(C)c(N2CCN(C(=O)CCc3nc(-c4cccc(C(F)(F)F)c4)no3)CC2)c1`, the Potency result is “inactive”.

For the compound `COc1ccc(C)cc1NC(=O)C(=O)NCCc1sc(-c2cccc(C)c2)nc1C`, the Potency entry was “inactive”.

With `Cc1[nH]c2ccccc2c1C(=O)C(=O)N(C)c1ccccc1`, the Potency entry is “inactive”.

With `COc1ccc(/C=C/c2ccnc3ccccc23)cc1OC`, the Potency entry is “inactive”.

Take `Cc1ccc(S(=O)(=O)N2CCN(c3nc(-n4cnc5ccccc54)nc4ccccc34)CC2)cc1`: the Potency entry is “inactive”.

With `CCc1ccccc1NC(=O)/C(=C/c1ccccc1)c1ccccc1`, the Potency entry was “inactive”.

With `CSc1ccc(C2C(C(=O)Nc3ccccc3)=C(C)Nc3nc4ccccc4n32)cc1` (centres undefined), the Potency result is “inactive”.

With `COc1ccc(OC)c(NC(=O)C2CCCN(S(=O)(=O)c3ccc4c(c3)CCCC(=O)N4)C2)c1` (centres undefined), the Potency entry was “inactive”.

Consider `Nc1ccc(/C=C/c2ccnc3ccccc23)c([N+](=O)[O-])c1`, for which the Potency result was “inactive”.

For the compound `CCN(CC)c1ccc(/C=C/c2c(C)cnc3ccc(C)cc23)cc1`, the Potency entry was “inactive”.

Consider `O=C(CSc1ccccc1)Nc1cccc(S(=O)(=O)N2CCOCC2)c1`, for which the Potency result is “inactive”.

As to `Cc1ccc(C(CNC(=O)Nc2ccccc2)N2CCN(C)CC2)cc1` (centres undefined), the Potency result was “inactive”.

On to `CCOc1cc(C(=O)Nc2nnc3n2CCS3)cc(OCC)c1OCC`, for which the Potency result is “inactive”.

Consider `CCOC(=O)C(=Cc1ccccc1)C(=O)c1ccccc1`, for which the Potency is 14.1 µM (active).

Consider `CS(=O)c1ccc(/C=C2\C=Cc3ccccc32)cc1` (centres undefined), for which the Potency entry is “inactive”.

As for `Cc1cccc(NC(=O)COC(=O)c2ccccc2OCc2cccc(Br)c2)c1`, the Potency result was “inactive”.

In the case of `COc1cc2[nH]c(C)c(CCN3CCN(c4ccccc4)CC3)c2cc1OC`, the Potency entry was “inactive”.

With `COc1cc(C(CC(=O)NCCC(C)C)N2Cc3ccccc3C2=O)cc(OC)c1OC` (centres undefined), the Potency entry is “inactive”.

Turning to `CN1CC[C@H](c2c(O)cc(O)c3c(=O)cc(-c4ccccc4Cl)oc23)[C@H](O)C1`, the Potency result was “inactive”.

For the compound `O=C(COc1ccccc1)Nc1nonc1NC(=O)COc1ccccc1`, the Potency entry is “inactive”.

For `CCC(CC)C(=O)N1CCc2cc(OC)c(OC)cc2C1COc1ccc(F)cc1` (centres undefined), the Potency result was “inactive”.

For `O=C(O)C1=C/C(=C/C=[N+]2c3cc(O)c(O[C@H]4OC(CO)[C@@H](O)[C@@H](O)[C@@H]4O)cc3C[C@@H]2C(=O)[O-])C[C@H](C(=O)O)N1` (some centres undefined), the Potency result was “inactive”.

Turning to `CCOc1n[nH]c(-c2ccccc2)n1`, the Potency result is “inactive”.

Consider `O=S(=O)(Nc1cccc2cccnc12)c1cccc2cccnc12`, for which the Potency entry is “inactive”.

For the compound `O=c1cc(-c2ccccc2)[nH]c2nc(Cl)ccc12`, the Potency result was “inactive”.

With `CC(=O)c1c(Nc2ccccc2)sc(C(=O)c2ccccc2)c1C`, the Potency result was “inactive”.

On to `CCOc1ccccc1NC(=O)c1cccnc1`, for which the Potency result was “inactive”.

For the compound `COc1cccc2c1C(=O)c1c(O)c3c(c(O)c1C2=O)CC(O)(C(C)=NNC(=O)c1ccc(Cl)c(Cl)c1)CC3OC1CC(N)C(O)C(C)O1` (centres undefined), the Potency was 28.2 µM (active).

On to `CN(N=O)c1ccc(C=C2c3ccccc3-c3ccccc32)cc1`, for which the Potency entry was “inactive”.

As for `Nc1ncnc2nnsc12`, the Potency entry was “inactive”.

In the case of `Cc1cc(C)c2oc(-c3cccc(NC(=O)c4cccc(F)c4)c3C)nc2c1`, the Potency result is “inactive”.

`COc1ccc(-c2nc(=N)sn2-c2ccccc2)cc1`: the Potency entry was “inactive”.

For the compound `CC(C)CC(=O)NC(=S)NNC(=O)c1cccc([N+](=O)[O-])c1`, the Potency was 17.8 µM (active).

In the case of `CC1(C)Cc2ccccc2-c2c[nH]c(=O)n21`, the Potency entry was “inactive”.

Turning to `O=C(Nc1nnc(C2COc3ccccc3O2)o1)c1ccc(F)cc1` (centres undefined), the Potency is 17.8 µM (active).

Turning to `OC(Cc1ccc2ccccc2n1)c1ccc(Cl)c(Cl)c1` (centres undefined), the Potency result is “inactive”.

For `CCN(CC)c1ccc(S(=O)(=O)N2CCOCC2)cc1NC(=O)CSc1cccc[n+]1[O-]`, the Potency is 17.8 µM (active).

For the compound `CC(=O)c1ccc[n+](C(C)CCC(C)[n+]2cccc(C(C)=O)c2)c1` (centres undefined), the Potency entry is “inactive”.

As to `O=C1c2ccccc2C(=O)N1c1ccc(S(=O)(=O)N2CCOCC2)c2ccccc12`, the Potency entry is “inactive”.

For the compound `CCCS(=O)(=O)Nc1cccc(-c2cn3ccsc3n2)c1`, the Potency result was “inactive”.

With `COc1ccc(CC(=O)Nc2nnc3n2CCS3)cc1OC`, the Potency entry was “inactive”.

On to `O=C(Nc1cnccn1)c1cccnc1`, for which the Potency entry was “inactive”.

As to `COCc1cccc(-c2csc(C(O)c3ccc(F)cc3)n2)c1` (centres undefined), the Potency result was “inactive”.

As for `C[N+]1(CC(=O)c2cccs2)CCOCC1`, the Potency result was “inactive”.

With `OC(CBr)C[n+]1cccc2cc(Br)ccc21` (centres undefined), the Potency result was “inactive”.

With `O=C(CCS(=O)(=O)c1ccc2c(c1)NC(=O)CO2)Nc1cccc(C(F)(F)F)c1`, the Potency result was “inactive”.

Consider `Cc1cc(F)ccc1NC1(c2ccccc2)C(=O)c2ccccc2C1=O`, for which the Potency result is “inactive”.

Consider `Cc1ccc(C(=O)CSc2nc(-c3ccccc3)nc3c2CCCC3)c(C)c1`, for which the Potency entry was “inactive”.

As for `CC(=O)N1CCN(CC(=O)Nc2ccc(C)c(F)c2)CC1`, the Potency result was “inactive”.

On to `CC(=O)c1cccc(-c2ccc(CN3C(CC(C)C)C(=O)N(Cc4cn(CC5CCCCC5)nn4)CCS3(=O)=O)cc2)c1` (centres undefined), for which the Potency result is “inactive”.

Regarding `SCc1nc2ccc(Cl)cc2[nH]1`, the Potency result was “inactive”.

For `CC1(C)C=Cc2c(ccc(C(=O)/C=C/c3ccccc3)c2O)O1`, the Potency result is “inactive”.

Take `O=[N+]([O-])c1ccccc1S(=O)(=O)Nc1cccc2cccnc12`: the Potency entry is “inactive”.

These data come from PubChem BioAssay AID652106 (National Center for Advancing Translational Sciences (NCATS), 2013).
